Reference: PubChem BioAssay
Activity calls are given as the source filed them.

Tests used:
Albumin (Bos taurus) = Albumin (Bos taurus) (UniProt P02769); assay: bovine serum albumin binders on microarray, profiling panel, artefact control for SMM control protein annotation, biochemical, small-molecule microarray, Alexa647 label, 635/667 nm fluorescence (AID 1118); settings: BSA-A647 binding, fluorescence 635 nm, higher = more signal;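 further: score merges 667 nm emission intensity and signal-to-noise per printed compound spot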
Albumin (Bos taurus), sequence (P02769 whole entry, looked up): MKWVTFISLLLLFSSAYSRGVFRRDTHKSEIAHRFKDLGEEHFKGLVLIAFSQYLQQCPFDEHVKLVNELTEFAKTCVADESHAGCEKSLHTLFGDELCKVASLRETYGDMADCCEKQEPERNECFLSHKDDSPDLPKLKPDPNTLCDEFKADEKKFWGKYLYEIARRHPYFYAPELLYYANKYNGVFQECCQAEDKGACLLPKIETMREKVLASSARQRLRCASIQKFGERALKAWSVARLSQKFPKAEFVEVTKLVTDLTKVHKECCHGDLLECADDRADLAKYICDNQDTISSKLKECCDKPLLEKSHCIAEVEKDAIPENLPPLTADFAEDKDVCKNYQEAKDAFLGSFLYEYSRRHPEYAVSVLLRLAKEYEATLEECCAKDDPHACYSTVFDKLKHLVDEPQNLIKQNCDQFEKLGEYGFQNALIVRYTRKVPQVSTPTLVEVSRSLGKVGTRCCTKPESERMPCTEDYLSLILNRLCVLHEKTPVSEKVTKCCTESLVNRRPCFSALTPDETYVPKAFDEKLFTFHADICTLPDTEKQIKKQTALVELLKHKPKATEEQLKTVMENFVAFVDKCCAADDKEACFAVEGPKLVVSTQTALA

[1] = small-molecule microarray binders of probe aXIP, primary screen, biochemical, NeuroSMM set, 635/667 nm fluorescence (AID 1119); settings: higher = more signal, called active from +8 up or from −8 down;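 further: probe is the protein aXip251-270 applied at 1 µg/mL to compound-printed slides; binding of probe to printed compounds measured as 667 nm fluorescence plus signal to noise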
[2] = small-molecule binders of probe aNOTCH3, primary screen, biochemical, small-molecule microarray, 635/667 nm fluorescence (AID 1120); settings: higher = more signal;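 further: probe is a biotin-tagged antibody raised against NOTCH3 rather than NOTCH3 protein; score merges spot fluorescence near 667 nm with spot signal to noise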
[3] = small-molecule binders of probe aNOTCH2, primary screen, biochemical, small-molecule microarray, 635/667 nm fluorescence (AID 1121); settings: higher = more signal;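 further: score merges feature fluorescence read at 667 nm with its signal to noise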
[4] = target: Carbonic anhydrase 2 (Homo sapiens) (UniProt P00918); assay: CAII small-molecule binders, profiling panel, biochemical, small-molecule microarray, Alexa647-labelled CAII (AID 1122); settings: CAII-A647 binding fluorescence, higher = more signal
[5] = COS7 lysate on small-molecule microarray, probe aHis, 635 nm (AID 1123); settings: COS7 cell lysate, fluorescence, higher = more signal;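 further: z-score combines 667nm fluorescence intensity with signal-to-noise per printed compound spot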
[6] = compound binding in COS7 lysate, probe aLAP1, primary screen, cell lysate, small-molecule microarray (AID 1124); settings: probe aLAP1, fluorescence, higher = more signal;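 further: lysate comes from COS7 cells expressing LAP1 and is applied at 0.3 µg/mL; score merges spot fluorescence near 667 nm with signal-to-noise over triplicate slides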
Sam68 (KHDRBS1) = assay: Sam68 small-molecule binders, primary screen, biochemical, small-molecule microarray, 635 nm fluorescence (AID 1125); settings: small-molecule microarray binding, higher = more signal;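 further: score merges 667 nm channel intensity with signal to noise over triplicate slides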
[7] = system: Chordin-like protein 2 (CHRDL2); assay: CHRDL2 small-molecule binders, primary screen, biochemical, small-molecule microarray, 635 nm fluorescence (AID 1126); settings: small-molecule microarray binding, fluorescence 635 nm; higher = more signal;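 further: printed compound slides probed with Chrdl2 protein at 4 µg/mL for 1 h at 4 C; score merges 667 nm emission intensity with signal to noise over three replicate slides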
[8] = target: Concanavalin-A (Canavalia ensiformis) (UniProt P02866); assay: ConA small-molecule binders, primary screen, artefact control for SMM control protein annotation, biochemical, small-molecule microarray, Alexa647 label, 635 nm (AID 1127); settings: ConA-A647 binding fluorescence, higher = more signal;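 further: z combines 667 nm emission intensity with signal-to-noise across three replicate slides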
Concanavalin-A (Canavalia ensiformis), sequence (P02866 whole entry, looked up): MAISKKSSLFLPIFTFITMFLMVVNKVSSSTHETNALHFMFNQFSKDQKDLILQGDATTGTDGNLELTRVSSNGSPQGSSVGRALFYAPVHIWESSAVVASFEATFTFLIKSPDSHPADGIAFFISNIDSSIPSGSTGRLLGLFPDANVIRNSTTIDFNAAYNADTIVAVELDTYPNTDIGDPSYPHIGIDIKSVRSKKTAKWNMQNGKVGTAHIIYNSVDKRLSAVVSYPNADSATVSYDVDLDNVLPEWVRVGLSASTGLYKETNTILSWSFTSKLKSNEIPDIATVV

Compound	composite z-score (Albumin (Bos taurus))	composite Z-score [1]	composite z-score [2]	composite z-score [3]	composite z-score [4]	composite z-score [5]	composite z-score [6]	composite z-score (Sam68 (KHDRBS1))	composite z-score [7]	composite z-score [8]
COC(=O)[C@@]1(Cc2ccc(F)cc2)[C@H]2c3cc(C(=O)N(C)C)n(CCn4cc([N+](=O)[O-])nc4C)c3C[C@H]2CN1C(=O)c1ccccc1	0.781	-0.133 (inactive)	0.0203	0.107	0.477	2.02	0.317	0.155	-0.187	0.294
COc1ccc([Si](C)(C)[C@H]2[C@H](CCO)O[C@@]3(C(=O)N(Cc4ccc(N5CCOC5=O)cc4)c4ccccc43)[C@@H]2C)cc1	0.243	-0.392 (inactive)	-0.0697	-0.1	0.417	1.5	0.171	0.968	-0.07	1.11
C[C@H]1NC(=O)C([C@@H](C)OCc2ccccc2)NC(=O)[C@@]23C(=O)N[C@@H](Cc4ccccc4)C2[C@H](C)[C@@]2(C)O[C@H]2C3/C=C/C/C=C\CNC1=O (stereo not given in full)	-0.224	-0.211 (inactive)	-0.136	-0.177	0.661	0.234	-0.0311	-0.204	0.601	-0.401
COc1ccc(C#Cc2ccc3c(c2)[C@]2(C(=O)N3)[C@H](C(=O)Nc3nc4ccccc4s3)[C@H]3C(=O)O[C@H](c4ccccc4)[C@H](c4ccccc4)N3[C@@H]2c2ccc(OCCO)cc2)cc1	0.789	0.403 (inactive)	0.109	-0.0486	0.622	2.46	0.816	1.31	0.254	1.17
O=C1OCCC=C[C@H]2OC34C=CCN(c5ccc(Cl)cc5)C(=O)[C@H]3N(CCO)C(=O)[C@@H]4C12 (stereo not given in full)	0.597	0.359 (inactive)	-0.406	-0.189	0.859	-0.387	-0.419	-0.914	-0.291	-0.648
C=C(CCCC)C(=O)CC[C@H](OC(=O)c1cccnc1)c1ccc(CO)o1	0.133	0.0385 (inactive)	0.19	-0.0323	0.555	1.07	1.06	1.3	0.608	1.1
CN1C(=O)[C@]2(CCC(=O)OC(C)(C)C)N=C(c3ccc(OCCCO)cc3)O[C@@H]2c2ccccc21	0.272	0.0786 (inactive)	-0.117	-0.12	0.709	2.69	-0.313	1.28	0.149	1.12
CC=CC(O)C1C=CC2C(=O)N(C)C(=O)C2N1NC(=O)OC(C)(C)C (stereo not given)	1.03	0.397 (inactive)	0.0687	-0.173	0.774	0.439	0.826	-0.0008	0.204	0.0815
N[C@@H](Cc1ccccc1)Cn1cc(C2(O)CCCCC2)nn1	-0.052	-0.116 (inactive)	-0.014	-0.14	-0.29	0.451	0.0682	0.525	0.0155	0.88
CC(C)CNC(=O)[C@@H]1c2ccccc2C(=O)N(CC23CC4CC(CC(C4)C2)C3)[C@H]1c1ccc(CO)cc1	0.486	0.642 (inactive)	-0.004	-0.14	0.132	1.74	0.0747	0.985	-0.284	1.07
COCCn1c(C(=O)N2CCCC2)cc2c1C[C@H]1CN(C(=O)c3ccccc3)[C@@](Cc3ccccc3)(C(=O)OC)[C@@H]21	1.03	0.239 (inactive)	0.676	0.6	0.676	3.14	0.403	1.29	-0.133	1.11
COc1ccc([Si](C)(C)[C@@H]2[C@@H](CC(=O)N(CCO)Cc3ccccc3)O[C@]3(C(=O)N(Cc4ccc(N5CCC5=O)cc4)c4ccccc43)[C@H]2C)cc1	0.212	-0.272 (inactive)	-0.178	-0.218	-0.23	0.711	-0.161	0.0201	0.508	0.783
CC1CC/C=C\[C@H]2OC34C=CCN(c5ccc(Cl)cc5)C(=O)[C@H]3N(CCCO)C(=O)[C@]4(C)C2C(=O)O1 (stereo not given in full)	0.784	0.182 (inactive)	-0.235	-0.18	0.931	-0.42	0.569	-0.38	-1.39	-0.749
COc1ccc([Si](C)(C)[C@@H]2[C@@H](CCO)O[C@]3(C(=O)N(Cc4ccccc4)c4ccc(N5C(=O)c6ccccc6Oc6ccccc65)cc43)[C@H]2C)cc1	0.208	0.304 (inactive)	-0.192	-0.155	-0.0035	0.981	-0.0345	-0.809	-1.36	0.718
O=C1OCCC/C=C\[C@H]2OC34C=CCN(Cc5ccccc5)C(=O)[C@H]3N(CCCCCO)C(=O)[C@@H]4C12 (stereo not given in full)	0.499	-0.615 (inactive)	-0.366	-0.112	0.861	3.41	1.65	-0.904	-0.906	-1.64
COc1cc2c(cc1O)C(c1ccc(CN3CCCC3)cc1)N(Cc1cccc(OC(F)(F)F)c1)CC2 (stereo not given)	0.771	0.339 (inactive)	-0.0795	-0.207	0.546	1.72	0.637	0.658	0.73	-0.328
COC(=O)[C@@]1(Cc2ccc(OC)cc2)[C@H]2c3cc(C(=O)N4CCCC4)n(CCc4ccc(OC)c(Br)c4)c3C[C@H]2CN1C(=O)c1ccccc1	1.01	-0.004 (inactive)	0.0305	0.162	0.895	2.78	1.11	0.251	0.257	-0.234
COCC1=C([C@H](O)CCc2ccccc2)[C@H](CO)n2c(=O)n(-c3ccccc3)c(=O)n2C1	-0.442	0.0423 (inactive)	-0.0014	-0.212	-0.447	-0.303	-0.469	-0.73	0.319	0.134
CCCCC(=C=CC[C@H](O)c1ccc(OCCO)cc1)C[C@H](O)c1ccccn1	-0.273	0.611 (inactive)	0.102	-0.0614	0.562	1.04	0.967	1.18	0.0162	0.544
C=CCC(OC(C)=O)[C@@H]1[C@@H](N(Cc2cccc3ccccc23)C(=O)c2cccc3ccccc23)c2cc(OCCCO)ccc2N1C(=O)Cc1ccc2ccccc2c1 (stereo not given in full)	-0.351	-0.745 (inactive)	-0.128	-0.147	-0.272	-0.331	-0.397	-0.0418	0.295	-0.508
CCCCCCc1nc(-c2ccc(OC)nc2)cc2c1[Si](C(C)C)(C(C)C)OC2	-0.361	0.582 (inactive)	-0.0858	-0.104	0.445	-0.689	-0.293	-0.299	-0.0659	0.502
O=C1O[C@@H](c2ccccc2)[C@@H](c2ccccc2)N2[C@@H](c3ccc(OCCO)cc3)[C@]3(C(=O)Nc4ccc(C#CCCO)cc43)[C@@H](C(=O)Nc3nc4ccccc4s3)[C@H]12	0.844	1.09 (inactive)	0.289	-0.148	0.458	1.48	0.426	1.3	0.324	1.09
CCCC[C@@H]1C[C@H]1[C@@H](NC(=O)Cc1ccccc1)c1ccc(Cl)cc1	1.1	0.491 (inactive)	0.532	-0.129	0.69	2.76	0.323	1.31	-1.01	1.16
CC(C)CNC(=O)[C@@]1(C)c2ccccc2C(=O)N(Cc2cc(F)cc(C(F)(F)F)c2)[C@H]1c1ccc(CO)cc1	0.621	-0.17 (inactive)	-0.0044	-0.046	0.284	1.2	0.615	1.17	0.443	0.771
CN(C)C(=O)[C@]1(Cc2ccccc2CN=[N+]=[N-])N=C(c2ccc(OCCCO)cc2)O[C@@H]1c1ccccc1N=[N+]=[N-]	0.873	-0.118 (inactive)	-0.155	-0.153	0.58	2.68	-0.339	1.3	-0.534	1.07
C=CCNC(=O)[C@H]1[C@@H]2C(=O)O[C@@H](c3ccccc3)[C@@H](c3ccccc3)N2[C@@H](c2ccccc2OCCO)[C@]12C(=O)N(C(=O)OCCOC)c1ccccc12	0.813	-0.104 (inactive)	-0.161	-0.153	0.567	1.96	0.883	1.21	0.414	1.13
COc1ccc(CC[C@H](O)c2cccc(OCC(=O)OC(C)(C)C)c2)cc1	0.625	0.0178 (inactive)	-0.0014	-0.0876	0.29	1.34	0.341	1.33	0.723	1.2
COc1ccc(C#Cc2ccc3c(c2)[C@]2(C(=O)N3)[C@H](c3ccc(OCCO)cc3)N3[C@H](c4ccccc4)[C@H](c4ccccc4)OC(=O)[C@H]3[C@@H]2C(=O)O)cc1	-0.0067	-0.221 (inactive)	1.18	-0.0907	0.653	3.18	0.811	1.3	0.234	0.761
Cc1ccc(S[C@]2(C(=O)NCCN3CCOCC3)CC(=O)N(C3CCCCC3)[C@@H]2c2ccc(CO)cc2I)cc1	0.81	0.918 (inactive)	-0.101	-0.155	0.405	2.89	-0.006	1.27	0.138	1.11
CC1CC/C=C\[C@H]2OC34C=CCN(CCN5CCOCC5)C(=O)[C@H]3N(CCCCCCO)C(=O)[C@@H]4C2C(=O)O1 (stereo not given in full)	-0.0754	0.446 (inactive)	-0.438	-0.14	0.864	-0.686	-0.362	-0.715	-0.756	-1.53
